A selection: hits, their analogues and other compounds. The true share with any hit is near 5.5%.
Chronic BCR inh: chronic active BCR signaling inhibition; ABC-DLBCL IkBa-CBG/CBR reporter, luminescence ratio, 4 h; Potency, µM (top dose mostly 46.1 µM), actives largely listed as inhibitors; actives 0.05% (n = 340,000); AID 493014; active = well fitted inhibition curve with a large enough effect in the signal ratio, with a control signal flat, not every such curve was filed as active; inconclusive = small, poorly fitted or top-dose-only effect, or effect the other way, or a change in a side signal; the % refers to the signal ratio
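TMD8 ABC-DLBCL cells carrying doxycycline-inducible green luciferase fused to IkappaBalpha plus unfused red luciferase were exposed to compounds (up to 46 uM) for 4 hrs at 37C. Activity came from the overlap-corrected green/red luminescence ratio.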
uPA generation: cell surface uPA generation inhibition; Potency, µM (titrated, usually from 38.3 µM), hits mostly inhibitors; cell surface uPA generation assay, qHTS; actives 0.31% (n = 330,000); active = well fitted inhibition curve with a large enough effect; inconclusive = small, poorly fitted or top-dose-only effect; inactive = no such curve, though single readings can be large or run the other way; tested in mouse RAW 264.7 cells; also: nearly all actives have a fitted effect of over 55% in size
VP16 counter: Gal4-VP16 reporter inhibition counter-screen; Drosophila S2 Gal4-VP16 UAS-luciferase, luminescence, 20 h; Potency, µM (titrated, usually from 53.6 µM), usual class: inhibitors; actives 3.5% (n = 310,000); AID 2546;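 also: Gal4-VP16 expression switched on by copper sulfate through the metallothionein promoter; nearly all actives have a fitted effect of over 50% in size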
Mito fusion act: mitochondrial division inhibition or fusion activation | actives 0.23% (n = 320,000) | Potency, µM (top dose mostly 46.1 µM), most hits filed as activators | S. cerevisiae fusion-defective mutant growth rescue, CellTiterGlo 48 h; also: nearly all actives have a fitted effect of over 45% in size
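Compounds are tested for their ability to restore growth of mitochondrial fusion-defective yeast strains at non-permissive 37C in YPEG medium over 48 hours. Viability is quantified by luciferase luminescence.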
RORg inh: ROR gamma (mouse) transcription inhibition | AID 2551 | Drosophila S2 Gal4-RORgamma UAS-luciferase reporter, 20 h | P51450 | Potency, µM (highest dose often 53.6 µM), most hits filed as inhibitors | actives 5.4% (n = 310,000); also: nearly all actives have a fitted effect of over 60% in size
Target sequence (P51450 whole entry, looked up, the tested form may be a part): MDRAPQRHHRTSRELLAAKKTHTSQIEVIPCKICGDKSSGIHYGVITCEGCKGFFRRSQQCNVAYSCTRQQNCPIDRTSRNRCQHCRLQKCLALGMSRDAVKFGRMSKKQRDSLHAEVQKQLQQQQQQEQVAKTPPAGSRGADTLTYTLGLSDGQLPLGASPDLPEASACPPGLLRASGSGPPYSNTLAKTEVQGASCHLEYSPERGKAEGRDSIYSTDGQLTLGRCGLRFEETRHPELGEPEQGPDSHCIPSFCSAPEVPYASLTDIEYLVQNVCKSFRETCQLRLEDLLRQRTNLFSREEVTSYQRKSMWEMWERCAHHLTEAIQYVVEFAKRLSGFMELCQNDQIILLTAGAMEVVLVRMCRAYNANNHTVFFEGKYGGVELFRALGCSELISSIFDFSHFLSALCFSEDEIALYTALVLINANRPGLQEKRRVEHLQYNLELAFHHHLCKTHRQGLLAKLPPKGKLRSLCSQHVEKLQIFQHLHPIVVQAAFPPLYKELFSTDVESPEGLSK
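Luminescence from a UAS-regulated Photinus luciferase reporter in stably transfected Drosophila Schneider cells is measured; decreased signal marks ROR gamma inhibition. Fusion expression is induced by 700 uM copper sulfate for 20 hr.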
Integrin act MD: activates integrin-mediated alleviation for muscular dystrophy. alpha7betagal myoblasts, beta-gal FDG fluorescence, 48 h. Potency, µM (highest dose often 38.3 µM), actives largely listed as activators. actives 0.064% (n = 350,000). AID 624291; also: nearly all actives have a fitted effect of over 60% in size
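alpha7betagal+/- myoblasts (passage 13, 250/well) treated 48 h at 37C with compounds at 1:260 dilution of DMSO stock. Lysed, then beta-galactosidase activity read as FDG fluorescence (ex 480/em 540) after 30 min, with pre-read for autofluorescence.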
A number is an active result; 0 = inactive; ? = inconclusive; - = no result given; [ ] = remark or other dose. Unless noted, calls follow the shape of the dose curve; as a rule, active = well fitted curve in the direction sought with a large enough effect; inconclusive = small, poorly fitted or top-dose-only effect, or another doubt; inactive = no such curve, though single readings can be large; an effect the other way counts as inactive or inconclusive.

SMILES	Chronic BCR inh	uPA generation	VP16 counter	Mito fusion act	RORg inh	Integrin act MD
O=c1c2c([nH]c3ccccc13)CCCCCC2	0	0	0	0	0	0[7.66 µM]
CCOC(=O)c1cnc(-n2nc(C)cc2C)nc1NNc1cc(-c2ccccc2)nc(C)n1	0	-	0.1µM	0	0.089µM	-
COc1ccccc1C(=O)Nc1nnc(-c2ccc(F)cc2)s1	?	0	0	0	0	0
CCc1noc(C)c1C(=O)Nc1nc2c(C)cc(C)cc2s1	?	0	-	?	-	0
CCCCCC(=O)NC(=S)Nc1ccc(Br)cc1C	?	0	?	0	10µM	0
CC(C)n1cc(/C=N/Nc2ccc(C(=O)O)cc2)c2ccccc21	?	0	0.316µM	0	0.0316µM	0
Cc1cc2ccccn2c1C(=O)c1ccc(Cl)cc1	0	-	16µM	0	?	0[7.66 µM]
Cc1ccc(S(=O)(=O)NCCC(=O)N2CCCCCCC2)cc1	0	0	-	0	-	0
O=C(Nc1ccc(NC(=O)c2ccccc2Cl)cc1)c1cccnc1	?	0	0	0	0	0
COc1ccc(S(=O)(=O)NCc2ccccn2)cc1NC(=O)c1ccccc1C	?	0	-	0	-	0
Cc1cc(Br)ccc1SCC(=O)OC/C(O)=C(\C#N)c1nc2ccccc2[nH]1	0	0	?	0	0	0
Cc1ccc(N=Cc2c(O)ccc3ccccc23)cc1F	?	0	?	-	5.01µM	0
Cc1ccc(-c2cc(-c3ccccc3)nc(N(C)N)n2)cc1	0	?	?	0	12.6µM	0
Cc1cccc(/C=N\Nc2cn[nH]c(=O)c2Cl)c1	?	?	0	0	0	0
N#Cc1c(NC(=S)NC(=O)c2ccccc2)sc2c1CCC2	?	0	0	0	0[10 µM]	0
CC(C)N=C1NN=C(c2cccs2)CS1	0	0	0	0	13µM	0
O=P(O)(O)OC[C@H]1O[C@](O)(COP(=O)(O)O)[C@@H](O)[C@@H]1O	-	-	0	-	0	-
CC(/C=C/c1ccccc1)=N/NC(=O)CNC(=O)c1ccc2c(c1)OCO2	0	0	0	0	0	0
Cn1cc(/C=N/n2cnc3scc(-c4ccc(Cl)cc4)c3c2=O)c2ccccc21	3.55µM	0	0	0	0	0
Cc1ccc(C)c(N2CCN(C(=O)c3ccc(Cn4c(=S)[nH]c5ccc(N6CCOCC6)cc5c4=O)cc3)CC2)c1	0	0	0	0	2.82µM	0
Cc1ccc(-c2cc(-c3cccc(F)c3)n[nH]2)c(O)c1	?	0	10µM	?	11.2µM	0
O=C(Nc1nnc(-c2ccccc2Cl)o1)c1cccnc1	?	-	1.26µM	0	0.891µM	0
O=C(Oc1cccc2cccnc12)c1cccc(N2C(=O)C3C4CCC(C4)C3C2=O)c1 (stereo not given)	?	0	?	0	2.51µM	0
O=C(CCCN1C(=O)/C(=C/c2ccccc2Cl)SC1=S)NCCCN1CCOCC1	?	?	12.6µM	0	5.01µM	0
O=C(COC(=O)C1CC2CCCC(C1)C2=O)Nc1ccccc1 (stereo not given)	?	0	-	0	-	0
SMILES	Chronic BCR inh	uPA generation	VP16 counter	Mito fusion act	RORg inh	Integrin act MD
Cc1cc(O)c2c(c1)OC1(C)CCC3C(C)(C)CCCC34COC2C14 (stereo not given)	-	-	?	-	0	-
Oc1ccc(CN2CCN(Cc3ccccc3)CC2)c2cccnc12	0	0	0	0	0	0
COc1ccc(F)cc1CN1CCN(c2cc(C)nc3c4c(C)cc(C)nc4nn23)CC1	0	-	?	0	20µM	-
CC(=O)Oc1ccc(/C=C2\C=C(c3ccc(C)cc3)OC2=O)cc1	?	0	?	0	0.45µM	0
Cc1cnc(CNc2ncnc3ccc(-c4ccccc4C)cc23)cn1	-	-	0	-	0	-
O=C(Cn1cnc2sc3c(c2c1=O)CCCC3)NCC(=O)Nc1c(F)cc(F)cc1Br	0	0	0	0	0	0
COc1cccc(NC(=S)Nc2cccc3ccccc23)c1	0	0	6.3µM	0	0.11µM	0
CCOc1ccccc1CN1CCNC(=O)C1CC(=O)NCc1nccn1CC (stereo not given)	0	0	0	0	0	0
O=C(/C=C/c1ccco1)c1cccc([N+](=O)[O-])c1	-	0	-	-	-	0
Cc1ccc(OCc2nnc(SCC(=O)c3cccc([N+](=O)[O-])c3)n2C)cc1	0	0	?	0	2µM	0
CN(Cc1cc(=O)n2ccsc2n1)Cc1nc2ccccc2c(=O)[nH]1	0	0	?	0	7.94µM	0
Cc1cc(-c2n[nH]c(=S)n2/N=C/c2cccs2)n[nH]1	0	0	?	0	0	0
Cc1cc(C)cc(NC(=O)C(=O)NCCc2c[nH]c3ccccc23)c1	0	0	0	0	0	0
CCOC(=O)Cc1ccc(NS(=O)(=O)c2ccc(SC)cc2)cc1	0	0	0	0	0	0
Cc1ccc(C2=NNC(=Nc3ccc(F)cc3)SC2)cc1	?	0	?	0	?	0
COc1ccc(/C=C2\C(=O)NC(=S)N2C(=O)c2ccc(F)cc2)cc1	0	0	11.2µM	0	8.91µM	0
COCCCNC(=S)NC(=O)c1ccc(C)cc1	0	0	?	0	13µM	0
Cc1ccc(-c2cn(-c3ccccc3)c(=S)[nH]2)cc1C	?	0	?	0	?	0
CCCCNC(=S)Nc1ccc(OC)nc1	0	0	0	0	10µM	0
Cc1ccc(OC(=O)c2cc(C)nn2C(C)(C)C)cc1	0	0	0	0	0	0
C=C1C(=O)C=C2CN(C(=O)c3ccccc3)[C@@](Cc3ccc(F)cc3)(C(=O)OC)[C@@H]12	?	?	1.41µM	0	3.16µM	0
CCN(CC)CCNc1nc(C(F)(F)F)nc2c1nnn2Cc1ccccc1	0	0	-	0	-	0
Cc1ccccc1C([O-])=Nc1ccc[n+](-c2nc3ccccc3nc2NS(=O)(=O)c2ccccc2)c1	0	0	0	0	0	0
CCCn1c(-c2ccc(F)cc2)nc2c(NCCCN(C)C)nc(C)nc21	-	-	0	-	0	-
COc1ccc(-n2cc(-c3ccccc3)c3c(NN4CCOCC4)ncnc32)cc1	0	0	?	0	4.47µM	0
Oc1ccc(/C=N/NC(=S)NC2CC3CCC2C3)cc1 (stereo not given)	0	0	11.2µM	0	2.51µM	0
COc1cc(/C=C2\COC/C(=C\c3cc(OC)c(OC)c(OC)c3)C2=O)cc(OC)c1OC	?	0	5.01µM	0	3.16µM	0
O=C(CN1C(=O)COc2ccccc21)NCCc1ccc(Cl)cc1	0	-	-	-	-	-
NC(=S)N/N=C/c1cn(-c2ccccc2)nc1-c1cccnc1	?	0	8.9µM	0	6.3µM	0

From PubChem
